Source: PubChem BioAssay (NCI)
Compounds without any hit were thinned out: in the full panel of roughly 83,000, 20% have a hit.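 Percent growth is the endpoint: 0 to 100 indicates growth inhibition (40 means 60% inhibition), 0 means no net growth, and negative values indicate cell death.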 Active and inactive are the calls of the source. The calls were made as follows: active = growth percent below 10; inactive = the rest.

Assays:
Assay in all cases: NCI-60 one-dose screen, 48 h (100 = growth as untreated, 0 = no growth, -100 = all killed)
Conditions in all cases: 10 µM unless noted
NCI-H23 lung = test system: NCI-H23 lung
NCI-H226 lung = test system: NCI-H226 lung
NCI-H322M lung = test system: NCI-H322M lung
HOP-62 NSCLC = test system: HOP-62 NSCLC
NCI-H460 lung = test system: NCI-H460 lung
HOP-92 NSCLC = test system: HOP-92 NSCLC
NCI-H522 lung = test system: NCI-H522 lung
A549/ATCC NSCLC = test system: A549/ATCC NSCLC
786-0 renal = test system: 786-0 renal
COLO 205 colon = test system: COLO 205 colon
DU-145 prostate = test system: DU-145 prostate
K-562 leukemia = test system: K-562 leukemia
MALME-3M melanoma = test system: MALME-3M melanoma
MDA-MB-231 breast = test system: MDA-MB-231 breast
RXF 393 renal = test system: RXF 393 renal
SF-268 CNS = test system: SF-268 CNS
SF-295 CNS = test system: SF-295 CNS
SF-539 CNS = test system: SF-539 CNS
UACC-257 melanoma = test system: UACC-257 melanoma
M14 melanoma = test system: M14 melanoma

| Structure (SMILES) | growth (NCI-H23 lung) | growth (NCI-H226 lung) | growth (NCI-H322M lung) | growth (HOP-62 NSCLC) | growth (NCI-H460 lung) | growth (HOP-92 NSCLC) | growth (NCI-H522 lung) | growth (A549/ATCC NSCLC) | growth (786-0 renal) | growth (COLO 205 colon) | growth (DU-145 prostate) | growth (K-562 leukemia) | growth (MALME-3M melanoma) | growth (MDA-MB-231 breast) | growth (RXF 393 renal) | growth (SF-268 CNS) | growth (SF-295 CNS) | growth (SF-539 CNS) | growth (UACC-257 melanoma) | growth (M14 melanoma) |
| --- | --- | --- | --- | --- | --- | --- | --- | --- | --- | --- | --- | --- | --- | --- | --- | --- | --- | --- | --- | --- |
| COc1ccc2c(c1)CCc1[nH]nc(-c3cc(OC)c(OC)c(OC)c3)c1-2 | 12.7% (inactive) | 41% (inactive) | 47% (inactive) | 12.9% (inactive) | 3.92% (active) | 32.8% (inactive) | -22.3% (active) | 5.04% (active) | 3.88% (active) | -64.6% (active) | 7.06% (active) | 7.23% (active) | 69.8% (inactive) | 19.2% (inactive) | 22.6% (inactive) | 17.8% (inactive) | 1.46% (active) | 0.378% (active) | 38.2% (inactive) | 4.46% (active) |
| CCN(CC)CCN1C(=O)c2c(c(C)c3c(oc4ccc(O)cc43)c2C)C1=O | 47.3% (inactive) | 70% (inactive) | 33.2% (inactive) | 80.7% (inactive) | -45.6% (active) | 91.7% (inactive) | 68.2% (inactive) | 20.6% (inactive) | -36.2% (active) | 83.2% (inactive) | 0.0633% (active) | 6.29% (active) | 73.3% (inactive) | -28.7% (active) | 98.2% (inactive) | 37.1% (inactive) | 89.7% (inactive) | -99.5% (active) | 93.1% (inactive) | 38.3% (inactive) |
| CC1=C2[C@@H](CC1)[C@]1(C)O[C@@](C3CCCCC3)(C[C@H]1OC(=O)CO)[C@H]2OC(=O)/C=C/c1ccccc1 | 93.6% (inactive) | 76.5% (inactive) | 94.6% (inactive) | 91% (inactive) | 75.8% (inactive) | 44.3% (inactive) | 68% (inactive) | 63.1% (inactive) | 55.9% (inactive) | 93.8% (inactive) | 89.3% (inactive) | 63.5% (inactive) | 79.5% (inactive) | 86.4% (inactive) | 39.9% (inactive) | 31.9% (inactive) | 86.5% (inactive) | 102% (inactive) | 84.5% (inactive) | 91.6% (inactive) |
| Cn1cc(-c2csc(-c3c[nH]c4ccc(F)cc34)n2)c2ccnc(Cl)c21 | 64.2% (inactive) | 62.1% (inactive) | 80.6% (inactive) | 98.2% (inactive) | 36.7% (inactive) | 71.5% (inactive) | 79.4% (inactive) | 64.3% (inactive) | 57.6% (inactive) | 52.2% (inactive) | 51.2% (inactive) | 53.3% (inactive) | 121% (inactive) | 60.9% (inactive) | 67.8% (inactive) | 92% (inactive) | 85% (inactive) | 68.9% (inactive) | 39.3% (inactive) | 57.4% (inactive) |
| CCOC(=O)C#Cc1c(C(=O)OCC)nnn1Cc1ccc(C(F)(F)F)cc1 | 97.9% (inactive) | 71.9% (inactive) | 93.4% (inactive) | 103% (inactive) | 95.8% (inactive) | 65.5% (inactive) | -15.1% (active) | 95.8% (inactive) | 43.6% (inactive) | 17.2% (inactive) | 60.5% (inactive) | 3.87% (active) | 74.4% (inactive) | 88.1% (inactive) | -7.11% (active) | 86.6% (inactive) | 94.8% (inactive) | 43.3% (inactive) | 74.2% (inactive) | 30.5% (inactive) |
| O=C(CI)NC(=O)NC(=O)NCc1ccccc1 | 32.6% (inactive) | -43.6% (active) | 86.4% (inactive) | 85.9% (inactive) | 102% (inactive) | -17.4% (active) | -82% (active) | 92.9% (inactive) | 23.9% (inactive) | -41.4% (active) | 78.2% (inactive) | -59.8% (active) | -59% (active) | 11.3% (inactive) | 48.5% (inactive) | 58.5% (inactive) | 91.6% (inactive) | 27.3% (inactive) | 83% (inactive) | 6.48% (active) |
| COc1ccc(/C=C2\COc3ccc(O)cc3C2=O)cc1 | 109% (inactive) | 104% (inactive) | 100% (inactive) | 103% (inactive) | 104% (inactive) | 110% (inactive) | 37.7% (inactive) | 97.8% (inactive) | 92.2% (inactive) | 110% (inactive) | 111% (inactive) | 24% (inactive) | 96.1% (inactive) | 92.8% (inactive) | 115% (inactive) | 99.4% (inactive) | 108% (inactive) | 102% (inactive) | 106% (inactive) | 90.8% (inactive) |
| C=CC(=O)Nc1ccc(Nc2nccc(-c3ccc(N4CCCC4)c(C#N)c3)n2)cc1 | 62.1% (inactive) | 52.7% (inactive) | 41.2% (inactive) | 19.2% (inactive) | 0.189% (active) | 60.9% (inactive) | 12.4% (inactive) | 14.7% (inactive) | -67.4% (active) | 7.29% (active) | 36.8% (inactive) | 16.6% (inactive) | -41.8% (active) | 60.9% (inactive) | -54.5% (active) | 43.9% (inactive) | -36.9% (active) | 51.1% (inactive) | 39.4% (inactive) | 3.42% (active) |
| O=C(N/N=C/c1cc(Cl)ccc1O)c1ccccc1Nc1ccnc(C(F)(F)F)c1 | 37.9% (inactive) | -1.12% (active) | 19.9% (inactive) | 30.4% (inactive) | 4.73% (active) | 14% (inactive) | 50.9% (inactive) | 54.4% (inactive) | 27.2% (inactive) | 14.1% (inactive) | 25.8% (inactive) | 89.3% (inactive) | -18.7% (active) | 50.4% (inactive) | 58.3% (inactive) | 18.3% (inactive) | 28.9% (inactive) | -4.43% (active) | 42.8% (inactive) | 23.6% (inactive) |
| Cc1ccc(C(=O)c2ccc(CC(=O)NN3C(=O)c4ccccc4C3=O)n2C)cc1 | 100% (inactive) | 97.8% (inactive) | 102% (inactive) | 88.9% (inactive) | 104% (inactive) | 97.8% (inactive) | 88.1% (inactive) | 101% (inactive) | 103% (inactive) | 105% (inactive) | 108% (inactive) | 90.9% (inactive) | 101% (inactive) | 93.9% (inactive) | 102% (inactive) | 95.8% (inactive) | 98.6% (inactive) | 97.3% (inactive) | 100% (inactive) | 104% (inactive) |
| NS(=O)(=O)c1ccc(C(=O)NN2C(=O)c3c(Br)c(Br)c(Br)c(Br)c3C2=O)cc1 | 104% (inactive) | 102% (inactive) | 111% (inactive) | 105% (inactive) | 110% (inactive) | 99.4% (inactive) | 94.3% (inactive) | 102% (inactive) | 103% (inactive) | 112% (inactive) | 103% (inactive) | 102% (inactive) | 98.7% (inactive) | 101% (inactive) | 110% (inactive) | 95.5% (inactive) | 98.2% (inactive) | 96.9% (inactive) | 100% (inactive) | 98.9% (inactive) |
| CCOC(=O)C(=CNc1cnc(Nc2ccc(N3CCOCC3)cc2)nc1Oc1ccc(OC)cc1)C(=O)OCC | 68.4% (inactive) | 70.3% (inactive) | 39.7% (inactive) | 23.5% (inactive) | 2.03% (active) | 30.3% (inactive) | 76.3% (inactive) | 22.2% (inactive) | 30.8% (inactive) | 65.9% (inactive) | 73% (inactive) | 49.2% (inactive) | 39% (inactive) | 59.7% (inactive) | 89.2% (inactive) | 69.7% (inactive) | 75.9% (inactive) | 24.7% (inactive) | 87.4% (inactive) | 63.7% (inactive) |
| CCS/C(Nc1ccccc1)=C(\C#N)C(=O)Nc1ccc(OC)cc1 | 48.3% (inactive) | 57.9% (inactive) | 51.6% (inactive) | 34.2% (inactive) | 10.1% (inactive) | 44.5% (inactive) | 0.635% (active) | 34.6% (inactive) | 39.5% (inactive) | 17.5% (inactive) | 33.8% (inactive) | 7.34% (active) | 55.6% (inactive) | 44.5% (inactive) | 39.5% (inactive) | 39.1% (inactive) | 32.6% (inactive) | 29.1% (inactive) | 58.4% (inactive) | 15.2% (inactive) |
| NC(=O)c1cnc(Nc2cccc(N)c2)nc1NCCCNC(=O)C1CCC1 | 79.8% (inactive) | 69.1% (inactive) | 86.6% (inactive) | 46.6% (inactive) | 69.8% (inactive) | 123% (inactive) | 64.5% (inactive) | 87.7% (inactive) | 76.8% (inactive) | 28.2% (inactive) | 75.9% (inactive) | 52% (inactive) | 80.3% (inactive) | 50.1% (inactive) | 21.4% (inactive) | 76.2% (inactive) | 69.3% (inactive) | 5.4% (active) | 107% (inactive) | 55.4% (inactive) |
